# Only some compounds are listed: those with a hit (about 18% of all), similar ones and a draw of the others.
# HepG2 viability = counter-screen for TGF-b inhibitors: cytotoxicity in HepG2 cells | HepG2 CAGA-GFP viability, ATP luminescence, 18 h | Potency, µM (titrated, usually from 46.1 µM), for inactives: top-dose activity change, negative = cytotoxicity, actives largely listed as cytotoxic | actives 0.76% (n = 410,000); also: potency is read from the fitted curve at half-maximal effect
#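 HepG2 CAGA-GFP cells (1000/well, DMEM with 1% FBS) received compound, then TGF-beta at 500 pg/mL final, and were incubated 18 hours at 37 degrees C. Viability was read by CellTiter-Glo luminescence. Media-only wells were set as complete cell-killing and DMSO as no toxicity.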
# TGFb SMAD3 inh = blocks TGF-b signaling; HepG2 CAGA-GFP TGF-b/SMAD3 reporter, GFP fluorescence, 18 h; TGF-beta stimulated, 500 pg/mL final; Potency, µM (titrated, usually from 46.1 µM), for inactives: top-dose activity, negative = inhibition, usual class: inhibitors; actives 1.2% (n = 410,000); AID 588855; also: potency is read from the fitted curve at half-maximal effect; % is scaled to controls: 0 for no effect and ±100 for the full control effect; nearly all actives have a fitted effect of over 65% in size
#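 Cell-based qHTS in HEPG2 carrying a CAGA-GFP Smad reporter; compounds added before 500 pg/mL final TGF-beta, 18 h incubation at 37 degrees C, GFP fluorescence quantified per cell by imaging cytometry.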
# IL1B secr inh = blocks inflammasome-driven IL-1 beta release. THP-1 LPS/ATP IL-1B secretion, AlphaLISA, 16 h; hits give low values. activity change, % at 57.5 µM. actives 4.7% (n = 360,000); in the data active = activity change below about -50%; inconclusive = mostly about -30% to -49%; also: % is scaled to controls: 0 for no effect and ±100 for the full control effect
#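 THP-1 cells pretreated 1 hr with compounds (up to 57.5 uM final), then stimulated with LPS (250 ng/mL final) plus ATP (1.25 mM final); secreted IL-1B measured by AlphaLISA after 16 hr, decreased signal indicating inhibition.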
# TDP1 block = inhibitors of human tyrosyl-DNA phosphodiesterase TDP1; Potency, µM (highest dose often 130 µM), without a hit: top-dose activity change, negative = inhibition, hits mostly inhibitors; actives 0.28% (n = 350,000); Q9NUW8; recombinant TDP1, AlphaScreen DNA substrate cleavage; also: potency is read from the fitted curve at half-maximal effect; % is scaled to controls: 0 for no effect and ±100 for the full control effect; nearly all actives have a fitted effect of over 40% in size
# Target sequence (Q9NUW8 whole entry, looked up): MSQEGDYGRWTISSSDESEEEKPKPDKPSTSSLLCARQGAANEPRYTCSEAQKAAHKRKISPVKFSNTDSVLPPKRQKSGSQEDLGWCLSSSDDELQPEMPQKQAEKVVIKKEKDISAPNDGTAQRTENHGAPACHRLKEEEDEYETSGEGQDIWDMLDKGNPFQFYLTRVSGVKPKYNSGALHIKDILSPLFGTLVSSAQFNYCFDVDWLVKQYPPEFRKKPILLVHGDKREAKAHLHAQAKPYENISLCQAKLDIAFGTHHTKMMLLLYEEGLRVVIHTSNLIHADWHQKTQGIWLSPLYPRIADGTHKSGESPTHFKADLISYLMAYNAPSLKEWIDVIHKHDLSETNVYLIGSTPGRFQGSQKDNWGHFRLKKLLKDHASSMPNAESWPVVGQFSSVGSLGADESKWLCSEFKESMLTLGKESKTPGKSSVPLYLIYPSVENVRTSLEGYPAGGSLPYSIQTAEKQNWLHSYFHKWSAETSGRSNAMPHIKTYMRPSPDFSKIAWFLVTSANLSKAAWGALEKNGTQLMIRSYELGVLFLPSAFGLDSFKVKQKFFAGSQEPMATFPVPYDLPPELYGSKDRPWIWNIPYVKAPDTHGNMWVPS
#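 E. coli-derived human Tdp1, 1 nM final. Cpd preinc 15 min RT; substrate 15 nM final, 5 min RT; AS bead mix 10 ug/ml final, 10 min RT. Signal loss = tyrosine-FITC cleavage. No-enzyme wells = max signal.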
# TDP1 cell noCPT = qHTS for Inhibitors of human tyrosyl-DNA phosphodiesterase 1 (TDP1): qHTS in cells in absence of CPT. DT40 Tdp1-/- hTDP1 cells, no CPT, ATP luminescence, 48 h. Potency, µM (top dose mostly 46.2 µM), for the others: at the top dose activity change, negative = growth inhibition, hits mostly inhibitors. actives 15% (n = 420,000); also: potency is read from the fitted curve at half-maximal effect; % is scaled to controls: 0 for no effect and ±100 for the full control effect; nearly all actives have a fitted effect of over 55% in size
#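 Readout: luminescence from CellTiter-Glo after 30 min in the dark at RT. Cells: DT40 Tdp1-/- with stable hTDP1, 400/well. Exposure: compounds alone, ≥48 hr, 37 °C.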
# DT40 TDP1 CPT = growth inhibition of DT40 Tdp1-/-;hTDP1 cells with camptothecin (screen for TDP1 inhibitors); chicken DT40 Tdp1-/-;hTDP1 cells + 20 nM CPT, ATP luminescence, 48 h; Potency, µM (top dose mostly 46.2 µM), inactives show top-dose activity change, negative = growth inhibition, actives largely listed as inhibitors; actives 12% (n = 420,000); AID 686979; also: potency is read from the fitted curve at half-maximal effect; % is scaled to controls: 0 for no effect and ±100 for the full control effect; nearly all actives have a fitted effect of over 55% in size
#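 Chicken DT40 Tdp1-/- cells stably complemented with human TDP1 were seeded at 400 cells/well in medium containing 20 nM camptothecin, exposed to pin-transferred compounds, and grown at 37 °C for at least 48 hr. Viability was read as ATP luminescence.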
# Starred values were filed as active, the others as inactive; ? = inconclusive; nt = no result shown; [ ] = remark or other dose. Unless noted, calls follow the shape of the dose curve; as a rule, active = well fitted curve in the direction sought with a large enough effect; inconclusive = small, poorly fitted or top-dose-only effect, or another doubt; inactive = no such curve, though single readings can be large; an effect the other way counts as inactive or inconclusive.
SMILES,HepG2 viability,TGFb SMAD3 inh,IL1B secr inh,TDP1 block,TDP1 cell noCPT,DT40 TDP1 CPT
CSC1(SC2=NCCN2)SC2(NCCN2)S1,-14.6%,12.6µM*,?,nt,13µM*,10.3µM*
Cc1[nH]n(-c2ccccc2)c(=O)c1/C=N/NC(=O)c1ccccc1F,-18.6%,-2.7%,27.3,nt,5.17µM*,6.51µM*
C[C@@H](C[N+](C)(C)C)OC(N)=O,nt,nt,nt,-4.1%[21 µM],nt,nt
CCNC(=O)c1ccc(CSc2nc3ccncc3n2Cc2ccc(F)cc2)cc1,-13.0%,?,nt,7.6%,?,?
O=C(Nc1ccc(C(F)(F)F)cc1)C1(c2cccs2)CCOCC1,-18.2%,-20.3%,nt,-2.6%,23.1µM*,?
CCCNC(=O)C1(C)CCN1C(=O)c1ccccc1CCc1ccccc1 (configuration not stated),-50.2%,?,0.6,nt,?,?
CCOC(=O)CNC(=O)CCc1nnc2ccc(N3CCC(C)CC3)nn12,-2.9%,0.4%,-7.6,nt,?,23.1µM*
CCOC(=O)c1cc2sccc2n1CC(=O)OC(C)C,-7.7%,0.9%,4.9,6.3%,-5.1%,-7.6%
CCOC(=O)C1CCN(C(=O)c2ccccc2NS(=O)(=O)c2ccc(C)cc2)CC1,0.5%,3.6%,0.0,6.6%,-15.6%,?
Cc1ccc(/C=C(\C#N)c2nc(-c3cc4c(ccc5ccccc54)oc3=O)cs2)cc1,-13.4%,-7.4%,nt,-0.4%[12.3 µM],-7.9%,3.2%
CC(NS(=O)(=O)c1ccc2[nH]c(=O)[nH]c2c1)c1ccc(F)cc1 (configuration not stated),-2.9%,-3.7%,15.7,nt,-24.9%,-5.3%
CCOC(=O)C1=C(C2=CCCCC2)c2ccc(OC)cc2N(S(=O)(=O)C(F)(F)F)C1C(=O)OCC (configuration not stated),-29.9%,14.1µM*,?,-0.7%[56.1 µM],2.31µM*,5.8µM*
COc1ccc(NS(=O)(=O)c2ccc(C)c(C(=O)NC3CCN(Cc4ccccc4)CC3)c2)cc1,-25.8%,-17.5%,11.9,0.8%,?,16.4µM*
C=C1CCC[C@]2(C)C[C@H]3OC(=O)C(CNC(C)(CO)CO)[C@H]3CC12 (some centres not stated),-31.9%,?,-96.2*,nt,20.6µM*,?
COc1ccc(C2(CNC(=O)c3ccccc3)CCCC2)cc1OC,3.6%,-1.3%,-2.1,1.1%,?,-47.0%
Cc1ccsc1C(=O)N1CCCC1(C)C(=O)NCC(C)C (configuration not stated),-13.8%,8.7%,3.8,nt,-11.7%,-9.4%
COc1ccc(-n2c(CN3CCN(c4ccccn4)CC3)nc3ccc([N+](=O)[O-])cc3c2=O)c(OC)c1,0.3%,-14.9%,-23.0,7.4%,20.6µM*,?
CCOc1ccccc1N1CCN(C(=O)c2cc(S(=O)(=O)N(C)C)ccc2N2CCCC2)CC1,-12.6%,-5.9%,4.9,2.5%,?,?
COC(=O)N[C@@H](/C=C/c1ccccc1)/C(C(=O)OC)=C(\C)NCc1ccccc1,nt,nt,nt,2.5%,nt,nt
O=C1CC(c2ccc(F)cc2)c2c(c3ccccc3[nH]c2=O)O1 (configuration not stated),-2.3%,-0.1%,nt,1.9%,nt,nt
CCOc1ccccc1N(C)S(=O)(=O)c1ccc2c(c1)CC(C)N2C(=O)C1CC1 (configuration not stated),-6.5%,?,-4.3,1.6%,16.4µM*,23.1µM*
c1ccc(CC2CCN(c3nnnn3-c3ccccc3)CC2)cc1,-42.8%,?,-18.2,0.0%,-29.7%,-16.2%
NC(=O)N=Nc1c(O)n(Cc2ccccc2)c2ccc(Br)cc12,-23.6%,-1.4%,13.7,7.2%,-25.3%,3.6%
Cc1ccc(C)c(NC(=O)CN(C)C(=O)c2ccc(-c3cccc(C(F)(F)F)c3)o2)c1,3.6%,-33.9%,-16.2,1.7%,14.6µM*,?

# Screening results deposited in PubChem by National Center for Advancing Translational Sciences (NCATS).
